Source: PubChem
Sampled rows, rich in hits. Any-hit rate of the full collection: about 17%.
ATXN viability: Viability Counterscreen for Primary qHTS for Inhibitors of ATXN expression | actives 0.49% (n = 400,000) | S2 cells (HEK-293 line with an ATXN2-luciferase reporter) viability, CellTiter-Fluor protease fluorescence, 24 h | Potency, µM (series often up to 56.7 µM), usual class: cytotoxic; further: nearly all actives have a fitted effect of over 40% in size
TDP1 cell noCPT: qHTS for Inhibitors of human tyrosyl-DNA phosphodiesterase 1 (TDP1): qHTS in cells in absence of CPT | Potency, µM (series often up to 46.2 µM), without a hit: at the top dose activity change, negative = growth inhibition, most hits filed as inhibitors | DT40 Tdp1-/- hTDP1 cells, no CPT, ATP luminescence, 48 h | actives 15% (n = 420,000) | AID 686978, 2013; further: on the % scale 0 is the no-effect control and ±100 the full control effect; nearly all actives have a fitted effect of over 55% in size
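Readout: luminescence from CellTiter-Glo after 30 min in the dark at RT. Cells: DT40 Tdp1-/- with stable hTDP1, 400/well. Exposure: compounds alone, ≥48 hr, 37 °C.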
DT40 TDP1 CPT: qHTS for Inhibitors of human tyrosyl-DNA phosphodiesterase 1 (TDP1): qHTS in cells in presence of CPT. actives 12% (n = 420,000). Potency, µM (series often up to 46.2 µM), without a hit: at the highest dose activity change, negative = growth inhibition, most hits filed as inhibitors. chicken DT40 Tdp1-/-;hTDP1 cells + 20 nM CPT, ATP luminescence, 48 h. AID 686979, 2013; further: on the % scale 0 is the no-effect control and ±100 the full control effect; nearly all actives have a fitted effect of over 55% in size
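Cell growth measured by CellTiter-Glo luminescence after a minimum 48 h, 37 C compound exposure with 20 nM CPT in Tdp1-knockout DT40 cells stably expressing hTDP1, seeded 400/well; qHTS titration format.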
HepG2 tox: qHTS for Inhibitors of TGF-b: Cytotox Counterscreen; Potency, µM (doses to about 46.1 µM), for the others: at the top dose activity change, negative = cytotoxicity, usual class: cytotoxic; HepG2 CAGA-GFP viability, ATP luminescence, 18 h; actives 0.76% (n = 410,000); AID 588856, 2011
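CellTiter-Glo luminescence gave cytotoxicity after 18 hours at 37 degrees C. The cells were HepG2 CAGA-GFP in 1% FBS DMEM, stimulated with 500 pg/mL TGF-beta after compound addition. %Activity was normalised to no-cell wells (complete cell-killing) and DMSO (no toxicity), and curves were fitted and classified.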
ATXN2 expr inh: Primary qHTS for Inhibitors of ATXN expression | HEK-293 ATXN2-luciferase reporter, luminescence, 24 h | Potency, µM (series often up to 57 µM), for inactives: at the top dose activity change, negative = inhibition, actives largely listed as inhibitors | actives 0.72% (n = 360,000); further: on the % scale 0 is the no-effect control and ±100 the full control effect; nearly all actives have a fitted effect of over 55% in size
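ATXN2-luciferase reporter cells (luciferase flanked by upstream and downstream ATXN2 gene portions) were treated 24 h at 37 °C with compounds at up to 57 uM. SteadyGlo luminescence gave expression; GF-AFC fluorescence gave viability.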
TGFb SMAD3 inh: qHTS for Inhibitors of TGF-b; HepG2 CAGA-GFP TGF-b/SMAD3 reporter, GFP fluorescence, 18 h; TGF-beta stimulated, 500 pg/mL final; Potency, µM (highest dose often 46.1 µM), without a hit: at the top dose activity, negative = inhibition, usual class: inhibitors; actives 1.2% (n = 410,000); further: on the % scale 0 is the no-effect control and ±100 the full control effect; nearly all actives have a fitted effect of over 65% in size
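HEPG2 CAGA-GFP, 1000 cells/well; 2 h settle, 37 C; cpd via pin tool; TGF-b 500 pg/mL final; 18 h, 37 C; GFP imaging ex488/em500-530; %Activity normalised to -TGF-b and +DMSO controls; CRC fit, curve class.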
* marks the source's active call; other numbers are inactive results; i = inactive; ? = inconclusive; . = no result shown; ! = not active in a repeat; [ ] = remark or other dose. The call rests on the fitted dose curve; in most records, active means well fitted curve in the direction sought with a large enough effect; inconclusive means small, poorly fitted or top-dose-only effect, or another doubt; inactive means no such curve, though single readings can be large; an effect the other way counts as inactive or inconclusive. Potency means the concentration at half of the fitted maximal effect.

SMILES	ATXN viability	TDP1 cell noCPT	DT40 TDP1 CPT	HepG2 tox	ATXN2 expr inh	TGFb SMAD3 inh
O=C(O)CCCNS(=O)(=O)c1cccc2nsnc12	i	-1.2%	-1.9%	-4.7%	-0.8%	-22.2%
COc1ccc(C)cc1NS(=O)(=O)c1ccccc1	i	?	-5.4%	-12.0%	2.9%	1.1%
CCN(C[C@H]1N[C@@](Cc2ccccc2)(C(=O)OC)[C@H]2C(=O)N(Cc3ccccc3)C(=O)[C@@H]12)S(=O)(=O)c1ccc(C(F)(F)F)cc1	i	?	?	-5.4%	3.9%	-25.2%
COc1cccc(NC(=O)CN(C)C(=O)c2cccc(S(=O)(=O)N3CCN(c4ccccc4)CC3)c2)c1	i	-59.0%	?	-16.1%	-26.9%	?
Cc1ccc(/C=C/C(=O)Nc2ccc(N(C)C)cc2)o1	i	?	20.6µM*	-6.8%	64.4%	-15.8%
COc1ccc(OC)c(NC(=O)C2(C)CCN2Cc2cccc(OC)c2OC)c1 (configuration not stated)	?	14.6µM*	?	-11.9%	-16.5%	-1.3%
O=C1C2C(C(=O)N1/N=C/c1ccc([N+](=O)[O-])o1)C1C=CC2C12CC2 (configuration not stated)	?	23.1µM*	16.4µM*	-101.5%	-20.5%	?
C=CCNC(=S)NNc1nc(Nc2ccccc2)nc(N2CCCCC2)n1	i	8.2µM*	14.6µM*	-8.6%	-17.4%	?
CC(=O)Nc1ccc(S(=O)(=O)N(C)CC(=O)Nc2ccc(Br)cc2F)cc1	i	?	-18.0%	-16.1%	-3.8%	-4.4%
CCn1c(=S)sc2c(=O)n(CC(=O)Nc3ccccc3C(F)(F)F)c(C)nc21	31.6µM*	?	-23.1%	-12.7%	.	0.8%
CC(=O)Nc1ccc(Nc2cc(C)nc3c(-c4ccccc4)cnn23)cc1	i	16.4µM*	?	-1.9%	40.0%	0.0%
Cc1ccccc1N1C(=O)c2sc3nc4c(c(=O)n3c2C1=O)CCC4	i	18.4µM*	5.8µM*	-14.5%	?	19.0%
COc1ccc2nc(C)cc(Nc3ccccc3OC)c2c1	i	?	?	-46.3%	.	-6.0%
Cc1c(C(C)C)c(=O)n(-c2ccc(S(=O)(=O)NC(C)C)cc2)n1C	i	13µM*	?	32.6%	-37.7%[11.3 µM]	59.2%
O=C(NC1CCCCC1)c1cnn2c1NC(=C1CC1)C=C2C(F)F	.	?	?	-5.2%	.	-10.7%
O=C(NCc1ccccc1)c1ccc(S(=O)(=O)N2CCCc3ccccc32)cc1	i	1.6%	-27.5%	-6.0%	-14.4%	-15.2%
COC(=O)c1c(C)[nH]c(C(=O)C(C)OC(=O)C2=NNC(=O)CC2)c1C (configuration not stated)	i	-22.2%	-13.9%	20.8%	-12.9%	18.6%
O=C(CC1(O)C(=O)N(Cc2ccccc2)c2ccccc21)c1ccncc1 (configuration not stated)	i	3.66µM*	3.66µM*	8.8%	-1.0%	0.3%
O=C(/C=C/c1ccc([N+](=O)[O-])s1)N1CCN(c2ccccc2)CC1	?	16.4µM*	?	-58.4%	.	?
CCC1=Nc2cc(C(=O)NCCN3CCCC3)ccc2Sc2ccccc21	i	?	?	-26.5%	.	-15.0%
CCc1cccc(N(C)C(N)=Nc2cccc3ccccc23)c1	i	15µM*!	10.6µM*!	-0.5%	?	24.9%
Cc1cccc(Nc2nnc(-n3nc(C)cc3C)c3ccccc23)c1	?	-3.1%	-23.3%	-15.0%	0.0%	-24.6%
CCOc1ccc2ccccc2c1/C=N/NC(=O)CNC(=O)Cc1ccccc1	i	0.8%	18.4µM*	-13.8%	-5.7%	0.7%
O=C1C=C(c2ccc3ncccc3c2)C[C@@H](c2ccc(Cl)cc2)C1	?	?	23.1µM*	-30.1%	?	?
COc1ccc(O)cc1CN1CCN(c2ncc(Cc3ccccc3)cn2)CC1	.	16.4µM*	23.1µM*	.	.	.
SMILES	ATXN viability	TDP1 cell noCPT	DT40 TDP1 CPT	HepG2 tox	ATXN2 expr inh	TGFb SMAD3 inh
CCc1nc2c(OCc3ccccc3)cccn2c1N(Cc1ccccc1)C(C)=O	i	?	18.4µM*	-3.0%	?	-16.2%
COc1ccc(-n2nc(C(=O)NCC(=O)N3CCN(c4ccccc4OC)CC3)c3ccccc3c2=O)cc1OC	i	?	?	3.5%	5.0%	8.4%
O=C(CCc1nc2ccccc2c(=O)[nH]1)NCCN1C(=O)S/C(=C\c2ccccc2Cl)C1=O	i	?	?	-6.3%	4.5%	-7.0%
Cc1cc(C)cc(NS(=O)(=O)c2ccc(-n3cccn3)cc2)c1	i	?	16.4µM*	-32.5%	-20.5%	?
CC(NC(=O)CCc1nnc(-c2ccc(-c3ccccc3)cc2)o1)c1nc2ccccc2[nH]1 (configuration not stated)	i	16.4µM*	18.4µM*	-23.4%	3.77µM*	-23.7%
C#CCN1C(=O)C(O)(CC(=O)c2ccc3c(c2)OCCO3)c2ccccc21 (configuration not stated)	i	23.1µM*	?	1.1%	7.1%	-19.6%
O=C1C=C(c2cc3ccccc3s2)C[C@@H](c2ccc(Cl)cc2)C1	i	?	9.2µM*	-5.4%	37.2%	?
O=C(/C=C/c1ccc(O)cc1)c1ccccc1	i	?	-24.7%	-20.5%	33.5%	-19.3%
O=C1CC(SC(=S)C2CCCC2=O)C(=O)N1 (configuration not stated)	?	?	?	-7.4%	.	-11.6%
COc1cccc(/C=N/NC(=O)C(=O)NCc2ccco2)c1O	i	20.6µM*	7.31µM*	-30.1%	-26.1%	2.1%
CCN1CCSc2ccc(C(=O)NCc3cc(Br)ccc3OC)cc21	i	?	16.4µM*	-15.9%	-24.3%	3.9%
COCC(=O)Nc1cccc(-c2ccc3nncn3n2)c1	?	17.3%	-13.7%	16.5%	0.0%	18.0%
O=C1C=C(OCCF)CC(c2cccc([N+](=O)[O-])c2)O1 (configuration not stated)	.	22.7%	32.4%	.	.	.
CN1CCN(Cc2nc3ccccc3c(=O)n2Cc2nc(-c3ccccc3F)cs2)CC1	i	10.3µM*	16.4µM*	-36.4%	-15.6%	-23.9%
COc1cccc(-c2nc(CC(=O)O)cs2)c1OC	i	1.7%	-4.1%	-6.4%	5.2%	-4.4%
CC(=O)N1c2ccc(S(=O)(=O)N3CCC(C(=O)N4CCCCC4)CC3)cc2CC1C (configuration not stated)	i	?	?	-16.3%	-6.6%	-11.2%
